Experimental data taken from PubChem BioAssay (NCI).
About 83,000 compounds went through this panel and 20% of them were active in at least one assay; those are over-represented in the sample as a whole.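 96-well plates, one dose, 48 hours. Percent growth reported; active if below 10.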 Calls of active or inactive are those of the source.

Columns and labels:
Assay in all cases: NCI-60 one-dose screen, 48 h (100 = growth as untreated, 0 = no growth, -100 = all killed)
Details in all cases: 10 µM unless noted
NCI-H23 lung = test system: NCI-H23 lung
NCI-H226 lung = test system: NCI-H226 lung
NCI-H322M lung = test system: NCI-H322M lung
HOP-62 NSCLC = test system: HOP-62 NSCLC
NCI-H460 lung = test system: NCI-H460 lung
A549/ATCC NSCLC = test system: A549/ATCC NSCLC
786-0 renal = test system: 786-0 renal
COLO 205 colon = test system: COLO 205 colon

Measured: growth

O=C(O)CS(=O)c1ccc(Cl)cc1 (configuration not stated)
inactive: NCI-H23 lung 106% | NCI-H226 lung 103% | NCI-H322M lung 87.7% | HOP-62 NSCLC 101% | NCI-H460 lung 104% | A549/ATCC NSCLC 103% | 786-0 renal 95.7% | COLO 205 colon 107%

CCCCCCCCCCCCCCCCNC(=S)N/N=C/c1ccc(O)cc1O
inactive: NCI-H23 lung 77.1% | NCI-H226 lung 76% | NCI-H322M lung 95.2% | HOP-62 NSCLC 83.1% | NCI-H460 lung 37.1% | A549/ATCC NSCLC 55.1% | 786-0 renal 73.3% | COLO 205 colon 98%

NC(CSC(c1ccccc1)(c1ccccc1)c1ccccc1)C(=O)NCC(=O)O (configuration not stated)
inactive: NCI-H23 lung 86.3% | NCI-H226 lung 99.6% | NCI-H322M lung 47.9% | HOP-62 NSCLC 80% | NCI-H460 lung 95.2% | A549/ATCC NSCLC 86.8% | 786-0 renal 71.3% | COLO 205 colon 16.6%

CSc1nc(N)n2nccc2n1
inactive: NCI-H23 lung 107% | NCI-H226 lung 83.9% | NCI-H322M lung 102% | HOP-62 NSCLC 89.6% | NCI-H460 lung 104% | A549/ATCC NSCLC 102% | 786-0 renal 97.2%

CCCCCCCCCCCCCCCCNC(=O)Nc1ccc(C)c(NC(=O)NCCCCCCCCCCCCCCCC)c1
inactive: NCI-H23 lung 111% | NCI-H226 lung 98.9% | NCI-H322M lung 108% | HOP-62 NSCLC 98% | NCI-H460 lung 103% | A549/ATCC NSCLC 104% | 786-0 renal 118%

O=C(/C=C/c1ccc(Cl)cc1)c1ccc(Cl)cc1
inactive: NCI-H23 lung 94.8% | NCI-H226 lung 100% | NCI-H322M lung 91.3% | HOP-62 NSCLC 102% | NCI-H460 lung 104% | A549/ATCC NSCLC 95.5% | 786-0 renal 83.4% | COLO 205 colon 113%

O=C(O)COc1ccc([N+](=O)[O-])cc1Cl
inactive: NCI-H23 lung 108% | NCI-H226 lung 108% | NCI-H322M lung 99.8% | HOP-62 NSCLC 90.5% | NCI-H460 lung 108% | A549/ATCC NSCLC 100% | 786-0 renal 98.7% | COLO 205 colon 110%

O=P(OCCCl)(OCCCl)C(O)c1ccccc1Cl (configuration not stated)
inactive: NCI-H23 lung 106% | NCI-H226 lung 100% | NCI-H322M lung 97% | HOP-62 NSCLC 96.2% | NCI-H460 lung 115% | A549/ATCC NSCLC 111% | 786-0 renal 110%

CC(C)(C)c1ccc(OCCOC(=O)CBr)cc1
inactive: NCI-H23 lung 98.7% | NCI-H226 lung 102% | NCI-H322M lung 120% | HOP-62 NSCLC 99.1% | NCI-H460 lung 102% | A549/ATCC NSCLC 105% | 786-0 renal 103% | COLO 205 colon 89.1%

O=C1C(Br)=CC2C1C1C3CCC3C2(Br)C12OCCO2 (configuration not stated)
inactive: NCI-H23 lung 65.8% | NCI-H226 lung 59.6% | NCI-H322M lung 54.5% | HOP-62 NSCLC 47.2% | NCI-H460 lung 22.6% | A549/ATCC NSCLC 33.2% | 786-0 renal 42.8% | COLO 205 colon 38.9%

CN1NC(c2ccccc2)NN(C)C1=O
inactive: NCI-H23 lung 107% | NCI-H226 lung 102% | NCI-H322M lung 89.8% | HOP-62 NSCLC 93.6% | NCI-H460 lung 109% | A549/ATCC NSCLC 101% | 786-0 renal 102% | COLO 205 colon 105%

CC(=O)Nc1ccc(S(=O)(=O)Cl)cc1
inactive: NCI-H23 lung 112% | NCI-H226 lung 95.5% | NCI-H322M lung 111% | HOP-62 NSCLC 102% | NCI-H460 lung 102% | A549/ATCC NSCLC 104% | 786-0 renal 104% | COLO 205 colon 108%

CC(C)(CNC1CCCCC1)OC(=O)c1ccccc1
inactive: NCI-H23 lung 107% | NCI-H226 lung 97.8% | NCI-H322M lung 103% | HOP-62 NSCLC 102% | NCI-H460 lung 106% | A549/ATCC NSCLC 108% | 786-0 renal 100% | COLO 205 colon 104%

O=c1c2c(c3ccccc3n1-c1ccccc1)NC(=S)NC2c1ccccc1 (configuration not stated)
inactive: NCI-H23 lung 98.5% | NCI-H226 lung 92.1% | NCI-H322M lung 130% | HOP-62 NSCLC 90.5% | NCI-H460 lung 104% | A549/ATCC NSCLC 103% | 786-0 renal 97.3% | COLO 205 colon 113%

CCCCCCCCCCCCCCCCNC(=S)N/N=C/c1ccc(OC)cc1
inactive: NCI-H23 lung 103% | NCI-H226 lung 98.6% | NCI-H322M lung 108% | HOP-62 NSCLC 117% | NCI-H460 lung 104% | A549/ATCC NSCLC 96.1% | 786-0 renal 95.3% | COLO 205 colon 115%

C/C(=C\c1ccc2ccccc2c1)[N+](=O)[O-]
active: 786-0 renal -62.9% | COLO 205 colon -26.9%
inactive: NCI-H23 lung 74.6% | NCI-H226 lung 67% | NCI-H322M lung 78.2% | HOP-62 NSCLC 98.7% | NCI-H460 lung 98.8% | A549/ATCC NSCLC 97.3%

CCOC(=O)/C(C#N)=C(/CC)OCC
inactive: NCI-H23 lung 110% | NCI-H226 lung 102% | NCI-H322M lung 92.2% | HOP-62 NSCLC 104% | NCI-H460 lung 110% | A549/ATCC NSCLC 104% | 786-0 renal 103%

CC(O)CCC(C)[N+](=O)[O-] (configuration not stated)
inactive: NCI-H23 lung 111% | NCI-H226 lung 109% | NCI-H322M lung 98.7% | HOP-62 NSCLC 95.4% | NCI-H460 lung 109% | A549/ATCC NSCLC 96.3% | 786-0 renal 101%

COC(=O)[C@H](Cc1cn(C)cn1)NC(=O)[C@H](CC(=O)OCc1ccccc1)NC(=O)Nc1cc(C(F)(F)F)cc(C(F)(F)F)c1
active: NCI-H23 lung -83.9% [100 µM] | NCI-H226 lung -52.9% [100 µM] | NCI-H322M lung -96.7% [100 µM] | HOP-62 NSCLC -100% [100 µM] | NCI-H460 lung -62.8% [100 µM] | A549/ATCC NSCLC -80.9% [100 µM] | 786-0 renal -92% [100 µM] | COLO 205 colon -93.7% [100 µM]

CCn1cnc(C[C@H](NC(=O)[C@@H](NC(=O)Nc2cc(C(F)(F)F)cc(C(F)(F)F)c2)C(C)C)C(=O)OC)c1
active: NCI-H23 lung -78.8% [100 µM] | NCI-H226 lung -55.6% [100 µM] | NCI-H322M lung -95.9% [100 µM] | HOP-62 NSCLC -97.9% [100 µM] | NCI-H460 lung -43.2% [100 µM] | A549/ATCC NSCLC -71.4% [100 µM] | 786-0 renal -87.5% [100 µM] | COLO 205 colon -94.1% [100 µM]

C/C=C/C/C=C/[C@H](C)C[C@H](O)[C@@H]1C[C@@H]2O[C@H]2/C=C/[C@H](O)[C@@H](O)/C=C/C[C@H](C)CC(=O)O1
inactive: NCI-H23 lung 83% | NCI-H226 lung 87% | NCI-H322M lung 88.9% | HOP-62 NSCLC 89.6% | NCI-H460 lung 62.8% | A549/ATCC NSCLC 71.8% | 786-0 renal 83.3% | COLO 205 colon 109%

CC(CCN1CCN(CCC(C)CC(C)(C)C)C1CC(C)CC(C)(C)C)CC(C)(C)C (configuration not stated)
inactive: NCI-H23 lung 100% | NCI-H226 lung 98.7% | NCI-H322M lung 99.8% | HOP-62 NSCLC 93.5% | NCI-H460 lung 101% | A549/ATCC NSCLC 96.2% | 786-0 renal 97.9% | COLO 205 colon 86.2%

CC(=O)N1CCN(CCNC(=O)n2cc(-c3ccncc3)c(-c3cc(O)cc(Cl)c3)n2)CC1
inactive: NCI-H23 lung 99.7% | NCI-H226 lung 102% | NCI-H322M lung 106% | HOP-62 NSCLC 94.2% | NCI-H460 lung 89% | A549/ATCC NSCLC 102% | 786-0 renal 67.8% | COLO 205 colon 86.8%

CC(O)CN(CCO)CCN(CCO)CC(C)O (configuration not stated)
inactive: NCI-H23 lung 111% | NCI-H226 lung 99.3% | NCI-H322M lung 103% | HOP-62 NSCLC 110% | NCI-H460 lung 109% | A549/ATCC NSCLC 102% | 786-0 renal 94.6% | COLO 205 colon 115%

O=C(OCC1CC2(Cl)C(Cl)=C(Cl)C1(Cl)C2(Cl)Cl)C1C(C(=O)OCC2CC3(Cl)C(Cl)=C(Cl)C2(Cl)C3(Cl)Cl)C2(Cl)C(Cl)=C(Cl)C1(Cl)C2(Cl)Cl (configuration not stated)
inactive: NCI-H23 lung 105% | NCI-H226 lung 99.2% | NCI-H322M lung 98.4% | HOP-62 NSCLC 108% | NCI-H460 lung 114% | A549/ATCC NSCLC 103% | 786-0 renal 94%

COc1ccc(-c2nnc(SCC(=O)Nc3ccc(C(=O)/C=C/c4cc(OC)c(OC)c(OC)c4)cc3)n2-c2ccccc2)cc1OC
active: NCI-H23 lung -66.5% [100 µM] | NCI-H226 lung -15% [100 µM] | HOP-62 NSCLC -31.4% [100 µM] | A549/ATCC NSCLC -28.4% [100 µM] | 786-0 renal -54.9% [100 µM]
inactive: NCI-H322M lung 34.5% [100 µM] | NCI-H460 lung 11% [100 µM] | COLO 205 colon 30.3% [100 µM]

COC(=O)[C@H](Cc1cn(C)cn1)NC(=O)[C@@H](NC(=O)Nc1cc(C(F)(F)F)cc(C(F)(F)F)c1)C(C)(C)C
inactive: NCI-H226 lung 64.7% [100 µM] | A549/ATCC NSCLC 14.8% [100 µM]
active: NCI-H23 lung -64.7% [100 µM] | NCI-H322M lung -35.3% [100 µM] | HOP-62 NSCLC -84.2% [100 µM] | NCI-H460 lung -56.3% [100 µM] | 786-0 renal -88.2% [100 µM]

O=C(Nc1ccc(-n2cc(-c3ccncc3)c(-c3ccc(Cl)c(O)c3)n2)cc1)c1ccc(Cl)c(C(F)(F)F)c1
inactive: NCI-H226 lung 89% | NCI-H322M lung 37.2%
active: NCI-H23 lung -54.4% | HOP-62 NSCLC -66.1% | NCI-H460 lung -74.4% | A549/ATCC NSCLC -30.3% | 786-0 renal -94.1%

COC(=O)c1cc(=O)nc(N/N=C/c2ccccc2O)s1
inactive: NCI-H23 lung 89% | NCI-H226 lung 101% | NCI-H322M lung 67.2% | HOP-62 NSCLC 90.7% | NCI-H460 lung 94.5% | A549/ATCC NSCLC 94.4% | 786-0 renal 95.1% | COLO 205 colon 93%

COC(=O)c1c[n+]([O-])ccc1OC
inactive: NCI-H23 lung 106% | NCI-H226 lung 107% | NCI-H322M lung 97.1% | HOP-62 NSCLC 97.1% | NCI-H460 lung 107% | A549/ATCC NSCLC 105% | 786-0 renal 100% | COLO 205 colon 109%

O=C1CCNC1
inactive: NCI-H23 lung 111% | NCI-H226 lung 103% | NCI-H322M lung 96.5% | HOP-62 NSCLC 108% | NCI-H460 lung 109% | A549/ATCC NSCLC 101% | 786-0 renal 96.1%

O=Nc1ccc(O)c2ccccc12
active: NCI-H23 lung -9.22%
inactive: NCI-H226 lung 101% | NCI-H322M lung 106% | HOP-62 NSCLC 38.4% | NCI-H460 lung 96.7% | A549/ATCC NSCLC 41.6% | 786-0 renal 77.7% | COLO 205 colon 21.9%
